Screening data deposited in PubChem BioAssay by several laboratories.
ERp5 block: inhibitors of ERp5-driven insulin aggregation, primary screen, biochemical, turbidity, absorbance 650 nm, single point; inhibition, % at 9.99 µM; Protein disulfide-isomerase A6 (Homo sapiens), Q15084; AID 651711, 2012; 90 min; 350,000 compounds, 0.05% hits;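 active means mean replicate inhibition above about 25%, with every replicate also reaching it, limit read from the data, passing the limit was not always enough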
Target sequence (Q15084 whole entry, looked up): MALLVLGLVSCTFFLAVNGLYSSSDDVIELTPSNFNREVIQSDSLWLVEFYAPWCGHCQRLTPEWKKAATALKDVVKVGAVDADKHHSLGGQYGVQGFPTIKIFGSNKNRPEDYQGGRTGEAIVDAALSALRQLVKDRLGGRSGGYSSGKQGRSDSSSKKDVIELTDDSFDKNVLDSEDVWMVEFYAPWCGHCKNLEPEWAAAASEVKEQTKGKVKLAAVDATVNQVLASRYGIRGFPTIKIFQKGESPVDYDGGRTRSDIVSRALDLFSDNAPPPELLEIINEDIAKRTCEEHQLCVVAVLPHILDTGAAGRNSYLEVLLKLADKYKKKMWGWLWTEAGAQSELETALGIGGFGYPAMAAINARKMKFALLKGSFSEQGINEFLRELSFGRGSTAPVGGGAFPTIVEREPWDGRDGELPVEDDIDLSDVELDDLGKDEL
CendR NRP1 mod: modulators of CendR peptide binding to NRP-1, primary screen, biochemical, fluorescence polarization, uHTS; AID 602438, 2012; 360,000 compounds, 0.85% hits; inhibition, % at 25 µM; Neuropilin-1 (Homo sapiens), O14786; FAM-RPARPAR peptide binding to NRP-1;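 active means inhibition or corrected inhibition above about 18%, plus a signal ratio from 0.5 to 1.5, limit read from the data, passing the limit was not always enough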
PDI turbidity: inhibitors of human PDI, primary screen, biochemical, turbidity, single point, plate reader; Protein disulfide-isomerase (Homo sapiens), P07237; PDI insulin aggregation turbidity, A650, 90 min; inhibition, % at 10 µM; 350,000 compounds, 0.052% hits; AID 588391, 2011;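 active means mean inhibition across replicates of 30% or more, whatever share of single replicates reach that level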
PglD inh: C. jejuni PglD acetyltransferase inhibitors, primary screen, biochemical, DTNB colorimetric, single point; AID 602405, 2012; UDP-N-acetylbacillosamine N-acetyltransferase PglD (Campylobacter jejuni); purified PglD enzyme, DTNB colorimetric CoA detection; inhibition, % at 12.5 µM; 360,000 compounds, 0.098% hits; in the data active means inhibition above about 16%, passing the limit was not always enough
ALR H2O2 inh: inhibitors of human ALR sulfhydryl oxidase, primary screen, biochemical, H2O2 detection, HRP-luminol luminescence, single point; FAD-linked sulfhydryl oxidase ALR (Homo sapiens), P55789; purified ALR, DTT oxidation; inhibition, % (no concentration beside the values); 290,000 compounds, 3.8% hits; AID 485317, 2010;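 active means mean replicate inhibition above about 79%, with every replicate also reaching it, limit read from the data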
ARNT TACC3 PPI: disruptors of ARNT/TACC3 protein interaction, primary screen, biochemical, AlphaScreen, single concentration; Transforming acidic coiled-coil-containing protein 3 (Homo sapiens), Q9Y6A5; AlphaScreen His-ARNT PAS-B/GST-TACC3 binding, luminescence; TACC3 fragment carries E629A point mutation; inhibition, % at 9.99 µM; 390,000 compounds, 0.66% hits; AID 623870, 2012;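 active means mean inhibition of replicates at least 50% and at least half of replicates each reaching 50%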
A number is an active result; - = inactive; . = not tested or not shown. This excerpt belongs to a sample that is enriched for hits.

SMILES | ERp5 block | CendR NRP1 mod | PDI turbidity | PglD inh | ALR H2O2 inh | ARNT TACC3 PPI
COCCNC(=O)C[C@@H]1CC[C@@H]2[C@H](COc3ccc(NC(=O)Nc4ccccc4)cc3C(=O)N2C)O1 | - | . | . | - | . | -
CCS(=O)(=O)N1CCC2(CC1)CN(S(=O)(=O)c1cccc(OC)c1)[C@@H](CO)c1[nH]c3cc(OC)ccc3c12 | - | . | . | . | . | .
CC(C)(C)N(NC(=O)Nc1ccccc1)C(=O)c1ccccc1 | . | - | - | - | - | -
COc1ccc([C@H]2CC(=O)C=C(c3ccc(C)cc3)C2)cc1OC | - | - | - | - | - | -
Cc1ccc(C(=O)NC(=S)Nc2ccc3[nH]c(=O)[nH]c3c2)cc1 | - | - | - | - | - | -
CCOC(=O)C1(N(CC)CC)Sc2cc(C)ccc2NC1=O (stereo unspecified) | . | - | - | - | - | -
Nc1[nH]c(N=NC(=O)c2ccc(F)cc2)c2ccccc12 | - | - | - | . | 98.8 | -
COc1ccc(C(=O)Nc2ccc(Cl)cc2C(=O)N2CCOCC2)cc1 | - | - | - | - | - | -
c1ccc2c(Cn3ccnc3)c[nH]c2c1 | . | - | - | - | - | -
CC(=O)c1sc(N2CCOCC2)nc1-c1ccccc1 | - | 30 | - | - | - | -
CCN1CCN(CCCNC(=O)C2CCN(c3nnc(-n4cccc4)s3)CC2)CC1 | - | - | - | - | - | -
COc1ccccc1N1C(=O)CC(N2CCN(c3ccc([N+](=O)[O-])cc3)CC2)C1=O (stereo unspecified) | - | - | - | - | - | -
O=C(Cc1ccc(F)cc1)N1CCC(CC2CC(c3ccc(Cl)cc3)=NO2)(C(=O)NCC2CCCCC2)CC1 (stereo unspecified) | - | 25 | - | - | - | -
CC(C)NC[C@@H]1[C@@H](c2ccc(C3=CCCCC3)cc2)[C@H](CO)N1C(=O)NC(C)C | - | . | . | - | . | -
COc1ccc(-c2nc(-c3cccs3)c(-c3cccs3)[nH]2)cc1O | . | - | - | - | 99 | -
Cc1cccc(OCC(=O)NC(=S)NNC(=O)c2ccncc2)c1 | - | - | - | - | - | 56.4
O=C(NCC(c1ccco1)N1CCc2ccccc21)c1ccccc1F (stereo unspecified) | - | - | - | - | 98 | -
CC(=O)N(/N=C1\Sc2ccccc2C1=O)c1ccccc1C | . | - | - | - | . | 59
CC(C)=NNc1ncnc2nc[nH]c12 | - | - | - | . | . | 72
O=C(N[C@@H]1CC[C@H](CCNC(=O)C2CC2)O[C@@H]1CO)c1ccccn1 | - | . | . | - | . | -
COc1cccc(-c2cnc3c(c2)C(=O)N([C@@H](C)CO)C[C@H](C)[C@H](CN(C)Cc2ccncc2)O3)c1 | - | . | . | - | . | -
COc1ccc(Cn2c(=O)sc3ccccc32)cc1 | . | 30.7 | - | - | - | -
COC(=O)CSc1nc2sc3c(c2c(=O)n1C1CCCCC1)CCN(C)C3 | . | . | . | . | 92 | .
CCC(C)N(C(=O)COC(=O)/C=C/c1ccc(O)c(OC)c1)C1CCS(=O)(=O)C1 (stereo unspecified) | . | - | - | . | 93.8 | .
O=C(CCCn1c(=O)[nH]c2ccsc2c1=O)N1CCCCC1 | . | - | - | - | - | -
SMILES | ERp5 block | CendR NRP1 mod | PDI turbidity | PglD inh | ALR H2O2 inh | ARNT TACC3 PPI
Nc1cccc(Nc2ncnc3ccccc23)c1 | - | - | - | - | 98.9 | -
COC(=O)/C(=C\Nc1ccc(Oc2ccccc2OC(C)C)nc1)NC(=O)c1ccccc1 | - | . | . | . | . | .
CCOC(=O)c1ccc(NC(=S)Nc2ccc3[nH]c(=O)[nH]c3c2)cc1 | - | - | - | - | 80 | -
CCCN1C(=O)CC(=O)N=C1SCC(=O)Nc1ccccc1F | - | - | - | - | 99 | -
CN(C)CCCNC(=O)C[C@@H]1CC[C@@H]2[C@H](COC[C@@H](O)CN2S(=O)(=O)c2ccc(Cl)cc2)O1 | . | . | . | - | . | -
Cc1nc2ccc(NC(=O)c3ccccc3)cc2s1 | - | - | - | . | - | -
CC(=NC1CC1)c1c(-c2ccccc2)[nH]n(-c2nc3ccccc3s2)c1=O | . | - | - | - | - | -
Cc1cc(C(=O)N/N=C/c2sccc2C)no1 | . | - | - | . | - | -
